CF NFkB block: cystic fibrosis NF-kB activation inhibition | AID 588850 | 0.86% of 360,000 active | KKLEB NF-kB-GFP reporter, PAF-induced, GFP fluorescence overnight | inhibition, % at 5 µM;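 active means at least 50% inhibition at 5 µM, scaled per plate between neutral and stimulator controls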;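 further: PAF is a Pseudomonas aeruginosa culture filtrate used as stimulus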
Shn3 inh set2: reduces Shn3 3'UTR luciferase signal in osteoblasts; Clone20 osteoblast Shn3 3'UTR firefly luciferase, 24 h; inhibition, % at 12.5 µM; 0.52% of 360,000 active;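 active means mean inhibition of at least 75% with every replicate also reaching 75%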
KKLEB tox: counter-screen for CF NF-kB inhibitors: cytotoxicity | KKLEB CF airway cells viability, ATPlite luminescence, overnight; active compounds read low; cells stimulated with P. aeruginosa culture filtrate | activity change (cytotoxicity), % at 5 µM | 0.36% of 360,000 active | AID 602141;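 active means corrected activity change at or below -50% at 5 µM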
TRPM1 prom inh: reduces MITF-dependent TRPM1 promoter luciferase signal. SK-MEL-5 TRPM1 promoter luciferase, 24 h. inhibition, % at 12.5 µM. 0.83% of 330,000 active. AID 488899;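 active means mean inhibition across replicates of 60% or more, whatever share of single replicates reaches that level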
HIF-2a block: blocks HIF-2a reporter activity; 786-0 RCC cells HIF-2a reporter, luciferase luminescence, overnight; inhibition, % at 18.8 µM; 0.72% of 360,000 active; AID 624352;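 active means inhibition of the luminescence signal of 40% or more relative to plate controls, in a single-dose primary screen at 18.75 µM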
Peg3 promoter: reduces Peg3 promoter-driven luciferase expression in HeLa; HeLa PEG-Prom luciferase reporter, luminescence, overnight; inhibition, % at 20 µM; 1.7% of 360,000 active;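 active means inhibition of at least 50% at 20 µM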
Hits are given with their value; . = inactive; / = not tested or not shown. Shown are actives, neighbours in structure and some others; about 2.7% of the full set was active somewhere.

SMILES | CF NFkB block | Shn3 inh set2 | KKLEB tox | TRPM1 prom inh | HIF-2a block | Peg3 promoter
C[C@]12CCC3C(CC[C@H]4C[C@@H](O)CC[C@]34C)C1C/C(=N/O)[C@@H]2O (some centres undefined) | . | . | . | . | . | .
CC(=O)OC(C)(C)/C=C/C(=O)C(C)(O)C1C(O)CC2(C)C3CC=C4C(CC(O)C(=O)C4(C)C)C3(C)C(=O)CC12C (centres undefined) | 88.9 | . | -83.2 | 88.4 | 78.3 | 97.2
CC1OC(OC2CC(O)C3(CO)C4C(O)CC5(C)C(C6=CC(=O)OC6)CCC5(O)C4CCC3(O)C2)C(O)C(O)C1O (centres undefined) | 90.8 | . | -50.7 | 86.7 | 84.4 | 109.7
COC1C(C)OC(OC2CC(C)(O)Cc3cc4c(c(O)c32)C(=O)c2c(O)cc3c(c2C4=O)OC2OC3(C)C(O)C(N(C)C)C2O)C(OC)C1(C)OC (centres undefined) | . | . | . | 63.8 | . | .
C=C1C(=O)O[C@@H]2C[C@@H](C)[C@H]3C=CC(=O)[C@]3(O)C[C@@H]12 | . | . | . | . | . | .
CC(=O)OC(C)(C)/C=C/C(=O)[C@](C)(O)[C@H]1[C@H](O)C[C@@]2(C)[C@@H]3CC=C4[C@H](C[C@H](O)C(=O)C4(C)C)[C@]3(C)C(=O)C[C@]12C | 84.3 | 97.5 | -85.9 | 88.3 | 79.1 | 102.6
COC1=C(OC)[C@]23CCc4ccc(OC)c(OC)c4[C@]2(CCN3C)CC1=O | . | . | . | . | . | .
COc1cc2c(c(OC)c1OC)-c1ccc(C(=O)O)cc1[C@@H](NC(C)=O)CC2 | . | . | . | . | . | .
COc1ccc(C(=O)N/N=C/C23CC[C@@H](O)CC2(O)CC[C@@H]2[C@@H]3CCC3(C)C(C4=CC(=O)OC4)CCC23O)cc1 (some centres undefined) | . | . | . | . | . | 66.4
Cc1ccc(/C=C2\C(=O)NC(=S)N(c3ccccc3F)C2=O)s1 | 84.1 | . | . | / | 95.2 | 107.8
c1ccc2c(c1)[IH]c1ccccc1-2 | . | 91.4 | . | 88.2 | 51.8 | 96.0
COC(=O)C1=C(c2c(C)noc2C)C[C@@H]2CC[C@H]1N2C(=O)NC1Cc2ccccc2C1 | . | . | . | . | . | .
C[C@]12CC[C@H]3[C@@H](CCC4=CC(=O)CC[C@@]43O)[C@@H]1CCC2=O | . | . | . | . | . | .
CN1CCCN(C(=O)COc2ccc(F)cc2Cl)CC1 | . | . | . | . | . | .
COc1ccc2nc(-c3ccc(CN4CCC(n5c(=O)[nH]c6ccccc65)CC4)cc3)c(-c3ccccc3)nc2c1 | / | / | / | / | . | /
COc1cc(O)cc2c1C(=O)OC(C)CCCC(=O)CCC/C=C\2 (centres undefined) | . | . | . | . | . | .
CCOc1cc(CNCCc2c[nH]c3ccccc23)cc(Cl)c1OCC | . | . | . | . | . | 94.9
COc1ccc(C(c2nnnn2-c2ccc(OC)cc2)N2CCC3(CC2)C(=O)NCN3c2ccccc2)cc1 (centres undefined) | . | . | . | / | . | .
Cc1ccc(/C=C2\C(=O)NC(=S)N(c3ccc(F)cc3)C2=O)s1 | . | . | . | . | . | 107.0
CC(C)NP(=O)(NC(C)C)OP(=O)(NC(C)C)NC(C)C | . | . | . | . | . | .
CN(C)c1ccc(C(=O)N/N=C/C23CC[C@@H](O)CC2(O)CC[C@@H]2[C@@H]3CCC3(C)C(C4=CC(=O)OC4)CCC23O)cc1 (some centres undefined) | . | / | -52.2 | 74.8 | . | 105.4
CC12CC[C@H]3[C@@H](CCC4(O)C[C@H](O)CCC34/C=N/NC(=O)c3ccccc3O)C1(O)CCC2C1=CC(=O)OC1 (some centres undefined) | . | . | . | . | . | 80.5
COc1cc2c(cc1OC)C1C(=O)c3ccc4c(c3OC1CO2)CC(C(C)C)O4 (centres undefined) | . | 85.1 | . | . | . | .
S=C(NCCc1ccccc1)N1Cc2ccc(Br)cc2-n2nncc2C1 | . | . | . | / | . | 51.0
CCOC(=O)Cn1cc([N+](=O)[O-])nc1[N+](=O)[O-] | . | . | . | 64.8 | . | .
CN1CCN(c2nc3c(c(=O)[nH]2)CCC3)CC1 | . | . | . | . | . | .
CCOc1c(Cl)cc(CNCCc2c[nH]c3ccccc23)cc1OC | . | / | . | . | . | 59.5
